Experiment [1] in a line: optical density shifts of acrAB sulA E. coli – strain DRC41, OD650, 48 h, E. coli filamentation inducer project, primary screen (AID 1152).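 Further: E. coli MC1000 strain DRC41 lacking acrAB efflux pump and sulA.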 The following applies: higher = more signal, called active from +8 up or from −8 down.
Experiment [2] is described as follows: probe aLefty1 binding on compound microarray – biochemical, small-molecule microarray, 635/667 nm fluorescence, primary screen (AID 1153).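 Further: score merges spot fluorescence with signal-to-noise ratio from the scanned slide images.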 The following applies: higher = more signal.
A short description of experiment [3]: plasmodial surface anion channel blockers, osmotic lysis – cell-based, P. falciparum Indochina, OD700, 1 h, primary screen (AID 1154). The following applies: P. falciparum Indochina infected RBC osmotic lysis, higher = more signal, called active from +8 up or from −8 down.
The nature of experiment [4]: plasmodial surface anion channel blockers, osmotic lysis – cell-based, P. falciparum Indochina, OD700, 2 h, primary screen (AID 1155).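 Further: lysis reports solute entry through the parasite surface anion channel PSAC.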 The following applies: P. falciparum Indochina infected erythrocytes, higher = more signal, called active from +8 up or from −8 down.
Experiment [5] can be described thus: changes in parasitized red cell lysis, either direction – P. falciparum Indochina, OD700, 3 h, PSAC antagonist project, primary screen (AID 1156). The note with it: P. falciparum-infected erythrocytes, osmotic lysis, higher = more signal, called active from +8 up or from −8 down.
Experiment [6] in a line: plasmodial surface anion channel blockers, osmotic lysis – cell-based, P. falciparum Indochina, OD700, 18 h, primary screen (AID 1157). The following applies: P. falciparum Indochina infected erythrocytes, osmotic lysis OD700, 18 h; higher = more signal, called active from +8 up or from −8 down.
Experiment [7] in a line: S6 kinase pathway phospho-S6 level changes – cell-based, A549, cytoblot, luminescence, serum-stimulated, primary screen (AID 1158).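 Further: serum-stimulated A549 lung adenocarcinoma cells; signal is phosphorylated S6 detected by cytoblot immunostaining with HRP secondary.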 The note with it: 5 h, higher = more signal.
Experiment [8] deals with NADPH oxidase 2 (Homo sapiens) (UniProt P04839). Put plainly: compounds shifting NOX2 Amplex Red fluorescence – cell-based, HEK293-NOX2, PMA-stimulated, NOX inhibitor project, primary screen (AID 1159). Further: test concentration not given here. The note with it: 45 min, higher = more signal, called active from +8 up or from −8 down.
Chain of NADPH oxidase 2 (Homo sapiens) (P04839 whole entry, looked up): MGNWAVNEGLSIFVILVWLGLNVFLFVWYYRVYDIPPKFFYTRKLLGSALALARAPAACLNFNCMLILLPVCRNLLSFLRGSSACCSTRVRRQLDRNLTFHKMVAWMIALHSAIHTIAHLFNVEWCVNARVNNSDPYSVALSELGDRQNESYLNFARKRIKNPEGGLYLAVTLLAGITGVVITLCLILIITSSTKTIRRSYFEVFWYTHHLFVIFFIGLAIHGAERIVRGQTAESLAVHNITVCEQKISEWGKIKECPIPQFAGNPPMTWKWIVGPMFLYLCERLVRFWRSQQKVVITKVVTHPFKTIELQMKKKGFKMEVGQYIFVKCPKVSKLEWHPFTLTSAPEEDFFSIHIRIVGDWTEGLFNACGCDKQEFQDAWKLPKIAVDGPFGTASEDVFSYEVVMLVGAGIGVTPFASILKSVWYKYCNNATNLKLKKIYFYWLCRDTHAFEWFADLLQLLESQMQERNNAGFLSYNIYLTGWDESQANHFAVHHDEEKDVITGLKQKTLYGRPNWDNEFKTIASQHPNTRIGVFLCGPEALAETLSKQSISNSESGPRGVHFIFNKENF
Experiment [9] concerns the target NADPH oxidase 4 (Homo sapiens) (UniProt Q9NPH5). The experiment can be described thus: compounds shifting NOX4 Amplex Red fluorescence – cell-based, HEK293-NOX4, tetracycline-induced, NOX inhibitor project, primary screen (AID 1160). The following applies: HEK293-NOX4, Amplex Red H2O2 fluorescence, 45 min; higher = more signal, called active from +8 up or from −8 down.

The target in experiment [10] is NADPH oxidase 5 (Homo sapiens) (UniProt Q96PH1). The experiment can be described thus: compounds shifting NOX5 Amplex Red fluorescence – cell-based, HEK293-NOX5, NOX inhibitor project, primary screen (AID 1161). The note with it: HEK293-NOX5, ionomycin, 45 min, higher = more signal.
Chain of NADPH oxidase 5 (Homo sapiens) (Q96PH1 whole entry, looked up): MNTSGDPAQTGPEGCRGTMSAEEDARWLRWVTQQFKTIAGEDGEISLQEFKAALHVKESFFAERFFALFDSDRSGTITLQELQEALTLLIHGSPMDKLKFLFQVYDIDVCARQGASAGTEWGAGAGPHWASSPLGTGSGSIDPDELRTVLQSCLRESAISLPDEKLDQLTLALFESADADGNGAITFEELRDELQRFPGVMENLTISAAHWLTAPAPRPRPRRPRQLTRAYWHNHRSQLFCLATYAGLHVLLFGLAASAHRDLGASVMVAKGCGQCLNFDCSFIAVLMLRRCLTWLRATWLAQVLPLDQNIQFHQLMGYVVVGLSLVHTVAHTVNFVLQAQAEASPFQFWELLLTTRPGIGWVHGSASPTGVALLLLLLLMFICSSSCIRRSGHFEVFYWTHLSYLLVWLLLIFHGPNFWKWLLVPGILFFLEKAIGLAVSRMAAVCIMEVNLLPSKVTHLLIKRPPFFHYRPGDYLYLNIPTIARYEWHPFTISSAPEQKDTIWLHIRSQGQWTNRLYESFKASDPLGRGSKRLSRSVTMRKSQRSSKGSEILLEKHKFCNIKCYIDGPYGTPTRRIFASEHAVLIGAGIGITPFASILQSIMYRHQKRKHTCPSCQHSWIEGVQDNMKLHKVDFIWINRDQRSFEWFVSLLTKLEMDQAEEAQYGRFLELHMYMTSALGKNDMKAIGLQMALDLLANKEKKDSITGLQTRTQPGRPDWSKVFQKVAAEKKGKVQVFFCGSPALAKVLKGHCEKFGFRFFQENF
Experiment [11] is described as follows: compound effects on lung adenocarcinoma cell viability – A549, calcein-AM fluorescence, 48 h, basal, profiling panel (AID 1162). Further: test concentration not given here. The note with it: higher = more signal.
A short description of experiment [12]: compound effects on differentiated 3T3-L1 adipocyte viability – cell-based, 3T3-L1 adipocytes, calcein-AM fluorescence, 48 h, basal, profiling panel (AID 1163). Further: test concentration not given here. The following applies: 3T3-L1 adipocytes viability, higher = more signal.
Experiment [13] can be described thus: compound effects on hepatocellular carcinoma cell viability – HepG2, calcein-AM fluorescence, 48 h, basal, profiling panel (AID 1164). Further: test concentration not given here. The note with it: higher = more signal.
Experiment [14] can be described thus: compound effects on multiple myeloma cell viability – MM1S, calcein-AM fluorescence, 48 h, basal, profiling panel (AID 1165).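 Further: viability of MM1S multiple myeloma cells under basal unstimulated conditions; test concentration not given here.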 The following applies: higher = more signal.
Experiment [15] is described as follows: calcein-AM signal in unstimulated myeloma cells – cell-based, calcein-AM fluorescence, 48 h, PK04 Diversity Set, profiling panel (AID 1166).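 Further: cells grown under basal conditions without added stimulus; test concentration not given here.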 The following applies: RPMI8226 myeloma viability, higher = more signal.
Experiment [16] is described as follows: JC-1 mitochondrial signal, unstimulated HepG2 cells – cell-based, JC-1 fluorescence, 24 h, 100 nL compound, profiling panel (AID 1167). Further: test concentration not given here. The note with it: HepG2 mitochondrial potential, higher = more signal.
The nature of experiment [17]: JC-1 mitochondrial signal, unstimulated adipocytes – cell-based, JC-1 fluorescence, 3T3-L1 adipocytes, 24 h, 100 nL compound, profiling panel (AID 1168). Further: test concentration not given here. The following applies: JC-1 mitochondrial fluorescence, higher = more signal, called active from +8 up or from −8 down.
Experiment [18] can be described thus: JC-1 mitochondrial signal, unstimulated myeloma cells – cell-based, JC-1 fluorescence, RPMI8226, 24 h, 100 nL compound, profiling panel (AID 1169). Further: test concentration not given here. The note with it: JC-1 mitochondrial potential fluorescence, higher = more signal.
Experiment [19] can be described thus: JC-1 mitochondrial signal, unstimulated MM1S myeloma – cell-based, JC-1 fluorescence, 24 h, 100 nL compound, profiling panel (AID 1170). Further: test concentration not given here. The note with it: MM1S mitochondrial potential, higher = more signal.
The nature of experiment [20]: resazurin metabolic signal in A549 cells – cell-based, resazurin fluorescence, 24 h, PK04 Diversity Set, profiling panel (AID 1171). Further: test concentration not given here. The note with it: A549 viability, higher = more signal, called active from +8 up or from −8 down. For orientation: Alamar Blue is a resazurin reagent that responds to reducing activity.

Activity calls are given as the source filed them.

Chain of NADPH oxidase 4 (Homo sapiens) (Q9NPH5 whole entry, looked up): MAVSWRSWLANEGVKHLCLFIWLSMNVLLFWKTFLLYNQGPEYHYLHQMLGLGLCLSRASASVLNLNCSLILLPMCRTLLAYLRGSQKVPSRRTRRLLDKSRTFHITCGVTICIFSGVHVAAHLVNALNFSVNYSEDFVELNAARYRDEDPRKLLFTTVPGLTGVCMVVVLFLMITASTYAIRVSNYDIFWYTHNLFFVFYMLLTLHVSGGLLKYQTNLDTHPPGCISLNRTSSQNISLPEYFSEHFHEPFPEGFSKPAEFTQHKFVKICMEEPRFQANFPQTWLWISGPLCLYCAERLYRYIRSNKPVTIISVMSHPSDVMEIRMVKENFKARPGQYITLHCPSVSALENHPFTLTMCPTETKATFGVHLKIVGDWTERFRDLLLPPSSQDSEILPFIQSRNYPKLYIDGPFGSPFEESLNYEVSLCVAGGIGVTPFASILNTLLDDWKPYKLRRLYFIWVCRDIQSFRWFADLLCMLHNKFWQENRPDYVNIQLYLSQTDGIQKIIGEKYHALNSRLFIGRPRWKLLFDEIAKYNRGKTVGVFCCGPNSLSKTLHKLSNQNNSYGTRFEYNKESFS

With `CO[C@H]1O[C@H](CO)[C@@H](OC(=O)Nc2cccc(F)c2)[C@H](OC(=O)Nc2ccccc2)[C@H]1OC(=O)Nc1ccccc1`, the z-score is -0.198 (inactive) in experiment [1]; 4.41 (inactive) in experiment [3]; 1.13 (inactive) in experiment [4]; -0.711 (inactive) in experiment [5]; 0.986 (inactive) in [6]; 0.627 in experiment [7]. The z-score in [8] is -6.46 (inactive); in experiment [9] it was -1.09 (inactive); in experiment [10], -2.13; in [11], -2.2; in experiment [12], 1.33; in experiment [13] it was -2.94. Also, the z-score is -1.53 in experiment [14]; -4.26 in experiment [15]; -0.389 in experiment [16]; 0.518 (inactive) in experiment [17]; -1.33 in experiment [18]; -0.561 in experiment [19]. In experiment [20], the z-score was -3.72 (inactive). In experiment [2], this molecule showed a composite z-score of 0.435.
`CCOc1ccc(N2C(=O)CSC2c2cccc([N+](=O)[O-])c2)cc1` (stereo not given): the z-score in experiment [1] was 0.379 (inactive); in [3], 0.289 (inactive); in [4] it was 0.285 (inactive); in experiment [5] it was 0.85 (inactive); in [6], 0.0093 (inactive); in experiment [7], -0.287. The z-score was -0.957 (inactive) in [8]; -0.214 (inactive) in [9]; 0.887 in [10]; 1.77 in experiment [11]; -0.704 in experiment [12]; 1.1 in [13]. In addition, the z-score in experiment [14] was -0.119; in experiment [15] it was -0.804; in [16], 1.61; in [17], 0.989 (inactive); in experiment [18], -0.127; in experiment [19], -0.288. The z-score in [20] was 0.0421 (inactive). The same molecule had a composite z-score in experiment [2] of 0.166.
Consider `CN1C(=O)C2C=CC(C(O)c3ccccc3)N(N3CCCCC3)C2C1=O` (stereo not given), for which the z-score in experiment [1] is -2 (inactive); in experiment [3], 0.15 (inactive); in experiment [4] it was 0.913 (inactive); in experiment [5] it was 0.302 (inactive); in experiment [6], 0.827 (inactive); in experiment [7], -0.965. The z-score in experiment [8] is -0.121 (inactive); in experiment [9] it was -1.01 (inactive); in experiment [10] it was -1.08; in [11] it was -1.15; in experiment [12] it was -0.898; in experiment [13] it was -0.0624. Besides, the z-score was -0.4 in experiment [14]; 0.539 in experiment [15]; -0.699 in experiment [16]; 0.651 (inactive) in experiment [17]; 0.0583 in experiment [18]; 0.581 in experiment [19]. For the same molecule, in experiment [20], the z-score is -0.789 (inactive). The molecule further registered a composite z-score in experiment [2] of 0.0971.
As for `[N-]=[N+]=Nc1ccccc1C[C@]1(C(=O)NCC(O)CO)N=C(c2ccc(OCCCO)cc2)O[C@H]1c1ccccc1` (stereo not given in full), the z-score is -0.2 (inactive) in [1]; 19.9 (active) in experiment [3]; 3.78 (inactive) in [4]; 1.64 (inactive) in [5]; 1.18 (inactive) in experiment [6]; -0.132 in [7]. The z-score in experiment [8] is 1.34 (inactive); in [9] it was 0.567 (inactive); in [10] it was -1.25; in experiment [11] it was -0.432; in [12] it was -0.281; in [13], -0.259. For the same molecule, the z-score is -1.04 in [14]; -0.984 in experiment [15]; -0.571 in experiment [16]; -0.332 (inactive) in experiment [17]; -0.514 in experiment [18]; -0.283 in experiment [19]. In [20], the z-score was 0.381 (inactive). In experiment [2], the composite z-score was 0.027.
Consider `COCCOC(=O)N1C(=O)[C@@]2(c3cc(C#CC4(O)CCCCCC4)ccc31)[C@H](C(=O)Nc1nc3ccccc3s1)[C@H]1C(=O)O[C@H](c3ccccc3)[C@H](c3ccccc3)N1[C@@H]2c1ccc(OCCO)cc1`, for which the z-score in experiment [1] was 0.197 (inactive); in experiment [3], 2.97 (inactive); in experiment [4] it was 2.39 (inactive); in experiment [5], 1.73 (inactive); in experiment [6], 2.27 (inactive); in experiment [7] it was 0.481. In addition, the z-score in experiment [8] was 0.566 (inactive); in [9], -0.595 (inactive); in [10], 0.0214; in experiment [11], -0.593; in [12], 1.47; in experiment [13] it was -0.15. In addition, the z-score in [14] is -1.83; in experiment [15] it was -2.56; in experiment [16], -3.3; in [17], -0.438 (inactive); in [18], -0.635; in [19], -1.18. For the same molecule, in experiment [20], the z-score was 0.566 (inactive). For the same molecule, the composite z-score in experiment [2] was 0.411.

These data come from PubChem BioAssay.
